This is a sample that favours compounds with a hit; in the whole collection about 21% have one here.
TDP1 cell noCPT = qHTS for Inhibitors of human tyrosyl-DNA phosphodiesterase 1 (TDP1): qHTS in cells in absence of CPT; 420,000 tested, 15% active; Potency, µM (titrated, usually from 46.2 µM), without a hit: at the highest dose activity change, negative = growth inhibition, actives largely listed as inhibitors; DT40 Tdp1-/- hTDP1 cells, no CPT, ATP luminescence, 48 h; also: potency is read from the fitted curve at half-maximal effect; nearly all actives have a fitted effect of over 55% in size
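DT40 Tdp1-/-;hTDP1 cells, no CPT (DMSO vehicle only), 400 cells/well; compounds pin-transferred; ≥48 hr, 37 °C; CellTiter-Glo 30 min RT dark, luminescence read.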
TDP1 cell CPT = DT40-hTDP1 cell growth loss with CPT; chicken DT40 Tdp1-/-;hTDP1 cells + 20 nM CPT, ATP luminescence, 48 h; Potency, µM (doses to about 46.2 µM), without a hit: at the highest dose activity change, negative = growth inhibition, usual class: inhibitors; 420,000 tested, 12% active; also: potency is read from the fitted curve at half-maximal effect; nearly all actives have a fitted effect of over 55% in size
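Chicken DT40 Tdp1-/- cells stably complemented with human TDP1 were seeded at 400 cells/well in medium containing 20 nM camptothecin, exposed to pin-transferred compounds, and grown at 37 °C for at least 48 hr. Viability was read as ATP luminescence.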
ELG1 DNA repair = ELG1-dependent DNA repair inhibition; AID 504467; 330,000 tested, 2.3% active; Potency, µM (titrated, usually from 46.1 µM), for inactives: at the top dose activity change, negative = inhibition, usual class: inhibitors; HEK293T ELG1-luciferase reporter, luminescence, 16 h; DNA damage induced by 5-fluorouridine; also: potency is read from the fitted curve at half-maximal effect; nearly all actives have a fitted effect of over 55% in size
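In this reporter screen, reduction of luminescence relative to DMSO vehicle indicated activity. Compounds and 5-fluorouridine were added together to 2,000 cells per well, incubated for 16 hr at 37 °C, then developed with ONE-Glo.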
RORgamma inh = blocks mouse ROR gamma transcriptional activity. Potency, µM (series often up to 53.6 µM), for inactives: top-dose activity change, negative = inhibition, most hits filed as inhibitors. Drosophila S2 Gal4-RORgamma UAS-luciferase reporter, 20 h. 310,000 tested, 5.4% active; also: potency is read from the fitted curve at half-maximal effect; nearly all actives have a fitted effect of over 60% in size
Target sequence (P51450 whole entry, looked up, the tested form may be a part): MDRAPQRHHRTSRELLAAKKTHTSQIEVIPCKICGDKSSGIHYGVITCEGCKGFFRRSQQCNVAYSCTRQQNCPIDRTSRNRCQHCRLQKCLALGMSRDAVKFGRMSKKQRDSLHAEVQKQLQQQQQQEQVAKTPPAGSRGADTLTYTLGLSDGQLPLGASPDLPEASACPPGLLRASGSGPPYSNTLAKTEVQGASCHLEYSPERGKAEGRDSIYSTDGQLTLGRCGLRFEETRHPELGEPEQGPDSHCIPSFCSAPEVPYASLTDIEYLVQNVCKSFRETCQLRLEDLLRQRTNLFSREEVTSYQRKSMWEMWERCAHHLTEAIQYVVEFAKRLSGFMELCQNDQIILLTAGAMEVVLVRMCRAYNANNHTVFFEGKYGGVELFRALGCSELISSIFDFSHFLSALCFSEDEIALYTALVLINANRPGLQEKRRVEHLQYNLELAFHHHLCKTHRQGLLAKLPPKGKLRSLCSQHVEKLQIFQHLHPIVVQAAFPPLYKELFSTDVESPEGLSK
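Drosophila Schneider cells stably carrying a metallothionein-driven Gal4 DBD–ROR gamma fusion and a UAS-Photinus luciferase reporter were exposed to compound for 1 hr, then induced with copper sulfate (700 uM final) for 20 hr at ambient temperature before luminescence reading.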
IL1B secr inh = inhibitors of inflammasome signaling (IL-1 beta secretion); THP-1 LPS/ATP IL-1B secretion, AlphaLISA, 16 h; active compounds read low; activity change, % at 57.5 µM; 360,000 tested, 4.7% active; AID 743279; in the data active = activity change below about -50%; inconclusive = mostly about -30% to -49%
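THP-1 cells pretreated 1 hr with compounds (up to 57.5 uM final), then stimulated with LPS (250 ng/mL final) plus ATP (1.25 mM final); secreted IL-1B measured by AlphaLISA after 16 hr, decreased signal indicating inhibition.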
VP16 counter = counter-screen for ROR gamma inhibitors: Gal4-VP16 reporter | Drosophila S2 Gal4-VP16 UAS-luciferase, luminescence, 20 h | 310,000 tested, 3.5% active | Potency, µM (doses to about 53.6 µM), without a hit: at the highest dose activity, negative = inhibition, most hits filed as inhibitors;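 also: Gal4-VP16 expression switched on by copper sulfate through the metallothionein promoter; potency is read from the fitted curve at half-maximal effect; nearly all actives have a fitted effect of over 50% in size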
Active calls of the source: *; ? = inconclusive; / = no result given. Unless noted, calls follow the shape of the dose curve; as a rule, active = well fitted curve in the direction sought with a large enough effect; inconclusive = small, poorly fitted or top-dose-only effect, or another doubt; inactive = no such curve, though single readings can be large; an effect the other way counts as inactive or inconclusive. % is scaled to controls: 0 for no effect and ±100 for the full control effect.

SMILES	TDP1 cell noCPT	TDP1 cell CPT	ELG1 DNA repair	RORgamma inh	IL1B secr inh	VP16 counter
COc1ccc2[nH]cc(C(=O)CCl)c2c1	4.1µM*	3.3µM*	?	7.9µM*	-96*	6.3µM*
COc1ccc(OC)c2nc(-c3cccnc3)ccc12	?	-14%	?	21%	-6	21%
Cc1ccc(C(=O)NCC(=O)NCC(=O)OCc2ccc(Cl)cc2)cc1	-8%	-14%	3%	?	-98*	-16%
COc1ccc(CCN2CN(S(=O)(=O)c3ccccc3)c3nc4ccccc4nc32)cc1	18µM*	?	-12%	28%	57	-3%
COc1cc(C(=O)NCCNc2nc3cc(C)ccc3cc2C#N)cc(OC)c1OC	16µM*	?	?	?	11	-9%
O=C(NNC(=S)NCc1ccccc1)c1ccc(Br)cc1	?	?	1%	7.9µM*	12	-2%
NC(=O)c1cc(Cc2ccccc2)sc1NC(=O)c1ccco1	12µM*	?	?	?	-56*	?
Cc1cc(C)n(-c2nc(N(C)C)nc(N3CCOCC3)n2)n1	-7%	-12%	-28%	3.2µM*	9	?
Cc1csc(N(C(=O)Cc2ccccc2F)c2ccccc2)n1	23µM*	?	0%	25%	-4	23%
Cc1nc2ccc(Br)cn2c1C(=O)N/N=C\c1ccccc1[N+](=O)[O-]	-4%	9%	7%	?	63	-18%
C=C1CCN(C(CC(C)C)C(=O)NCc2ccc(Cl)c(Cl)c2)S(=O)(=O)c2ccccc21 (stereo not given)	/	/	/	27%	/	3%
CCOc1cc(N2CCOCC2)c(OCC)cc1NC(=O)c1cccc(N(C)C)c1	21µM*	?	?	4%	-3	-7%
CC1=C(C(=O)N2CCCCCC2)CC(CC(=O)NCCCN(C)C)C(=O)N1CCCN1CCCC1=O (stereo not given)	2%	8%	/	/	/	/
Cc1ccc(N2C(=O)c3[nH]nc(-c4ccc(Cl)cc4)c3C2c2ccc(F)cc2)cc1 (stereo not given)	21µM*	15µM*	/	/	/	/
Cc1ccc(-n2nc3c(=O)n(CC(=O)NCCc4ccc(Cl)cc4)nc(C)c3c2C)cc1	?	?	-26%	44%	-8	13µM*
Cc1nc(COc2ccccc2Cl)sc1-c1ccnc(N)n1	?	?	18%	13%	-62*	-2%
CC(C)(C)NC(=O)c1ccc2c(c1)CCO2	-14%	-7%	-8%	13%	4	-8%
Cc1nc2ccc(-c3nc4ccccc4[nH]3)cc2[nH]1	?	?	?	?	-8	-12%
COc1ccc(Cl)cc1CC1(C)C(=O)Nc2ccc(S(=O)(=O)NC3CCCCC3)cc21 (stereo not given)	?	23µM*	/	/	-9	/
CCOc1ccccc1C1C(C#N)=C(N)N(N(C)C)C2=C1C(=O)CCC2 (stereo not given)	-19%	20%	4%	-3%	5	2%
O=C(c1[nH]c(C(F)(F)F)nc1-c1ccccc1)N1CCc2c([nH]c3ccccc23)C1	5.8µM*	5.8µM*	/	/	56	/
Cc1cc(/C=C2\SC(N)=NC2=O)c(C)n1-c1ccccc1	?	?	?	-10%	-3	-22%
Cc1cccc(N(C(=O)c2nsc(Cl)c2Cl)C(C(=O)NC2CCCC2)c2ccc(O)cc2)c1 (stereo not given)	-1%	17%	9%	-8%	-5	-3%
C/C(=N\NC(=S)Nc1c(C)cccc1C)c1ccc(OC(F)F)cc1	9.2µM*	10µM*	?	3.2µM*	-13	5.6µM*

From PubChem
